HT1080 IDH1KD tx: kills HT-1080 cells with IDH1 knockdown | 2% of 360,000 active | Potency, µM (titrated, usually from 46.1 µM), for the others: at the highest dose activity, negative = toxicity, usual class: cytotoxic | HT-1080 IDH1 knockdown viability, ATP luminescence, 48 h | AID 686971;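 further: potency means the concentration at half of the fitted maximal effect; 0% = DMSO wells and -100% = cell-free medium wells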
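Knockdown cells (IDH1KD HT-1080) received compounds 2 h after plating at 750 cells/well and were kept 48 h at 37 °C in 5% FBS RPMI. A CellTiter-Glo luminescence read gave % activity for curve fitting.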
HT1080NT lethal: kills 2HG-producing HT-1080-NT fibrosarcoma cells | HT-1080-NT fibrosarcoma viability, CellTiter-Glo ATP luminescence, 48 h | Potency, µM (doses to about 46.1 µM), inactives show top-dose activity, negative = less viability, hits mostly cytotoxic | 1.6% of 360,000 active;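 further: NT is the 2HG producing partner of a matched IDH1 knockdown line; potency means the concentration at half of the fitted maximal effect; 0% = DMSO-treated cells and -100% = media-only wells without cells; nearly all actives have a fitted effect of over 55% in size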
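HT-1080-NT fibrosarcoma cells (2HG-overproducing), 750 cells/well in RPMI with 5% FBS, dosed after 2 h and incubated 48 h at 37C. CellTiter-Glo luminescence normalized to DMSO and no-cell wells; concentration-response curves fitted and classed.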
TDP1 cell noCPT: qHTS for Inhibitors of human tyrosyl-DNA phosphodiesterase 1 (TDP1): qHTS in cells in absence of CPT; DT40 Tdp1-/- hTDP1 cells, no CPT, ATP luminescence, 48 h; Potency, µM (top dose mostly 46.2 µM), for inactives: top-dose activity change, negative = growth inhibition, usual class: inhibitors; 15% of 420,000 active; AID 686978, 2013; further: potency means the concentration at half of the fitted maximal effect; nearly all actives have a fitted effect of over 55% in size
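Growth of hTDP1-complemented DT40 Tdp1-knockout cells is measured by ATP luminescence after at least 48 hr compound exposure at 37 °C, with DMSO substituting for the 20 nM CPT used in the parallel screen.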
IL-1B inflam inh: blocks inflammasome-driven IL-1 beta release. THP-1 LPS/ATP IL-1B secretion, AlphaLISA, 16 h; active compounds read low. activity change, % at 57.5 µM. 4.7% of 360,000 active. AID 743279; in the data active means activity change below about -50%; inconclusive means mostly about -30% to -49%
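THP-1 cells pretreated 1 hr with compounds (up to 57.5 uM final), then stimulated with LPS (250 ng/mL final) plus ATP (1.25 mM final); secreted IL-1B measured by AlphaLISA after 16 hr, decreased signal indicating inhibition.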
12-LOX inh: ALOX12 (human) lipoxygenase inhibition. Potency, µM (titrated, usually from 108 µM), for the others: top-dose activity change, negative = inhibition, hits mostly inhibitors. purified 12hLO, xylenol orange hydroperoxide absorbance. P18054. 1.1% of 580,000 active; further: potency means the concentration at half of the fitted maximal effect
Target sequence (P18054 whole entry, looked up): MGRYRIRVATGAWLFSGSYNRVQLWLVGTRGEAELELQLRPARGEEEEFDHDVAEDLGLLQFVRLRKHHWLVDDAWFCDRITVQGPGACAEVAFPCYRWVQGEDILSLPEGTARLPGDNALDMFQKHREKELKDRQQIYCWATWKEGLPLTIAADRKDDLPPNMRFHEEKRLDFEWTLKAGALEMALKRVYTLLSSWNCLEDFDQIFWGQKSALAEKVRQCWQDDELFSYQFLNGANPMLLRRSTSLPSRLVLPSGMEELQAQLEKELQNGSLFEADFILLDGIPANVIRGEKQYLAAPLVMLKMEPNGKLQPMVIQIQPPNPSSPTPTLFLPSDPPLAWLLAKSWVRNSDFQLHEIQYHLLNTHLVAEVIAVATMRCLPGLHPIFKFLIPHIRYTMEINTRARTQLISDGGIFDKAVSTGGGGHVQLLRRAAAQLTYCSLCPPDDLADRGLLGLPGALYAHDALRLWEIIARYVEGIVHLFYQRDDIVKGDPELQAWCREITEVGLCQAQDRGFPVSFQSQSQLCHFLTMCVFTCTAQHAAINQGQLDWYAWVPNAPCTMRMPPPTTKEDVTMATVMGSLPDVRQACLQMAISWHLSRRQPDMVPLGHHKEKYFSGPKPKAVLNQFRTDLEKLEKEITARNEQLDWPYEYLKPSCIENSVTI
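Hydroperoxide product was detected by ferrous iron/xylenol orange as the 573 to 405 nm absorbance ratio. Arachidonic acid at 40 uM (final) was turned over for 30 min at room temperature by 150 nM human 12hLO, pH 7.0 Hepes buffer, after 15 min compound preincubation.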
TDP1 cell CPT: growth inhibition of DT40 Tdp1-/-;hTDP1 cells with camptothecin (screen for TDP1 inhibitors). chicken DT40 Tdp1-/-;hTDP1 cells + 20 nM CPT, ATP luminescence, 48 h. Potency, µM (doses to about 46.2 µM), without a hit: at the highest dose activity change, negative = growth inhibition, usual class: inhibitors. 12% of 420,000 active; further: potency means the concentration at half of the fitted maximal effect; nearly all actives have a fitted effect of over 55% in size
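Chicken DT40 Tdp1-/- cells complemented with human TDP1, 400 cells/well, exposed to compounds plus 20 nM camptothecin for at least 48 h at 37 C; viability read as ATP content by CellTiter-Glo luminescence.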
* marks the source's active call; other numbers are inactive results; ? = inconclusive; / = not tested or not shown; ! = a repeat was not active; [ ] = dose if it differs, or a comment. This is one part of a sample in which hits are shown more often than they occur. Unless noted, the call rests on the fitted dose curve; in most records, active means well fitted curve in the direction sought with a large enough effect; inconclusive means small, poorly fitted or top-dose-only effect, or another doubt; inactive means no such curve, though single readings can be large; an effect the other way counts as inactive or inconclusive. Unless noted, on the % scale 0 is the no-effect control and ±100 the full control effect.

SMILES	HT1080 IDH1KD tx	HT1080NT lethal	TDP1 cell noCPT	IL-1B inflam inh	12-LOX inh	TDP1 cell CPT
OCCNc1nc2ccccc2n1CC(O)c1ccccc1 (configuration not stated)	28%	25%	?	8	-4%	-24%
CCCS(=O)(=O)N1CCC(n2c(C)nc3cccnc32)CC1	/	/	18µM*	/	-4%	18µM*
COC(=O)c1ccc(OCC(O)CN2CCN(C(=O)c3ccco3)CC2)c(OC)c1 (configuration not stated)	-3%	13%	-12%	-14	?	4%
O=C(Nc1nnc(-c2ccc(Cl)cc2)o1)C1CCCCC1	-6%	11%	18µM*	8	12%	?
COc1cccc(C(=O)N2CCC(c3nc4ccccc4s3)CC2)c1	/	/	?	/	-7%	?
O=C(c1ccc(Cn2cc(Br)cn2)o1)N1N=C(C(F)F)CC1(O)C(F)F (configuration not stated)	0%	13%	?	-3	-7%	20µM*
Cc1ccnc(Nc2nc(-c3ccc(O)c(O)c3)cs2)c1	?	-25%	3.3µM*	-60*	0%	2.1µM*
CCCCCC1(C)NC(=S)N(c2ccccc2)N1 (configuration not stated)	?	?	-9%	13	0.79µM*	12%
COc1cc2cc(C(=O)NCCCN(C)C)[nH]c2cc1OC	/	/	/	/	2%	/
CC12NC(Cl)=C(C#N)C(C#N)(C(=N)O1)C2(C)C (configuration not stated)	/	/	/	/	-1%	/
CCOc1ccc(NCc2cccn2-c2nnc(N3CCC(C(=O)NCCCN4CCCCC4)CC3)s2)cc1	0%	-26%	23µM*	-6	0%	?
COc1ccc(-c2c(C#N)c(N)nc3c2c(=O)n(C)c(=O)n3C)cc1	4%	-4%	13µM*	13	52%	?
CN(Cc1ccccc1N1CCCCC1)C(=O)c1cccc(S(=O)(=O)N2CCCC2)c1	/	/	/	/	9%	/
CC(C)(CN1CCN(Cc2ccccc2)CC1)NS(=O)(=O)c1ccccc1	-6%	-13%	?	-10	0%	?
COc1ccc(OCC(O)Cn2c(Nc3ccccc3)nc3c2c(=O)n(C)c(=O)n3C)cc1 (configuration not stated)	7%	8%	-14%	-4	?	1%
CC(O)c1nc2ccccc2n1Cc1ccccc1 (configuration not stated)	-1%	-1%	4%	11	?	-18%
CCOc1ccc(NC(=O)N2CCOc3ccccc32)cc1	/	/	-24%	/	-6%	-27%
CC(C)Oc1ccc(C(=O)OCC(=O)N2CCCc3ccccc32)cc1	-3%	-9%	-10%	3	-6%	-2%
C[n+]1c(/C=C/c2ccc(N)cc2)sc2ccccc21	/	/	?	/	/	18µM*
CC1Oc2ccc(NC(=O)C3CCCC3)cc2CN(Cc2ccccc2Cl)C1=O (configuration not stated)	/	/	/	/	-9%	/

Bioassay records deposited in PubChem BioAssay by National Center for Advancing Translational Sciences (NCATS).
